Inconclusive results are not listed. Where a call stands in place of a potency, no number is given. The source made the active and inactive calls. The call rests on the fitted dose curve; in most records, active means well fitted cell-killing curve with a large enough effect in the repeat runs; inconclusive means weak or mixed curves, or effect the other way; inactive means flat fitted curve, though single readings scatter.
Potency means the concentration at half of the fitted maximal effect.

This experiment in a line: cAMP Responsive Elements (CRE) small molecule antagonists, cell-based qHTS assay: qHTS cell viability counter screen (AID 2060913). Further: nearly all actives have a fitted effect of over 40% in size. The following applies: CRE-bla HEK293T viability, CellTiter-Glo luminescence, 5 h; series mostly up to 92.4 µM. The source says:
U.S. Tox21 Program National Center for Advancing Translational Sciences [NCATS] Division of Preclinical Innovation [DPI] U.S. Environmental Protection Agency [EPA] National Institutes of Environmental Health Sciences [NIEHS] National Toxicology Program [NTP] U.S. Food and Drug Administration [FDA] Tox21 Assay Overview: CREB (cyclic-AMP Responsive Element Binding Protein) is a cellular transcription factor. It binds to certain DNA sequences called cAMP Responsive Elements (CRE) and regulates the transcription of the genes. […] This cell line can be used to find agonists/antagonists of the cyclic AMP signaling pathway. The activation of the report gene under culture conditions can be detected by fluorescence intensity. This cell line has been used to screen the Tox21 10K compound library to identify agonists that induce oxidative stress. The cytotoxicity of the Tox21 compound library against the CRE-bla cell line was tested in parallel by measuring the cell viability using CellTiter-Glo assay (Promega, Madison, WI) in the same wells.
Tox21 Assay Protocol Summary: CRE-bla Hek 293T cells were suspended in assay medium (DMEM containing 10% dialyzed FBS, 0.1 mM NEAA, 1 mM sodium pyruvate and 25 mM HEPES) and dispensed at 2,000 cells/4 uL /well into 1536-well black wall/clear bottom plates using a Multidrop Combi (ThermoFisher Scientific, Waltham, MA) dispenser. After the assay plates were incubated at 37 C/5% CO2 for 18 hrs, 23 nL of compounds dissolved in DMSO, positive controls or DMSO only was transferred to the assay plate by a pintool workstation (Kalypsys, San Diego, CA), followed by addition of 1 uL of 1.25uM NKH477 (0.25 uM as final concentration) in assay medium using a Flying Reagent Dispenser (Aurora Discovery, San Diego, CA). The plates were incubated at 37 C and 5% CO2 for 3 hrs. Then 1 uL of LiveBLAzer B/G FRET substrate (Invitrogen, Carlsbad, CA) was added to each well using Bioraptr Flying Reagent Dispenser (FRD, Aurora Discovery, San Diego, CA). The plates were incubated at room temperature for 2 h, then fluorescence intensities were measured using an Envision plate reader (PerkinElmer, Shelton, CT) at Excitation 405nm, Emission 460nm and 530nm. The % activity was determined from the ratio of 460nm/530nm. For cell viability readout that measures cytotoxicity, 4 uL /well of CellTiter-Glo reagent was added into the assay plates using Bioraptr FRD. After 30 min incubation at room temperature, the luminescence intensity in the assay plates was measured using a ViewLux (PerkinElmer, Shelton, CT) plate reader.
For the compound `CC(C)c1cccc(C(C)C)c1N1C(=O)c2ccc(O)cc2C1=O`, the Potency was 61.1 µM (active).
Then `C[Si](C)(C)N[Si](C)(C)C`, with “inactive”; and `O=C(O)[C@@H]1CSCN1`, with “inactive”.
For `CCCCC1C(=O)N(c2ccccc2)N(c2ccccc2)C1=O`, the Potency result was “inactive”.
`C=COCC1CCC(COC=C)CC1` (stereo not given): the Potency entry is “inactive”.
Then `O=C(N[C@@H](Cc1ccccc1)[C@@H](O)C(=O)N1C[C@@H](O)[C@@H](O)C1)c1cc2cc(Cl)ccc2[nH]1`, with “inactive”; and `C[C@H](CCC(=O)O)[C@H]1CC[C@H]2[C@@H]3CC[C@@H]4C[C@H](O)CC[C@]4(C)[C@H]3CC[C@]12C`, with “inactive”.
With `NCCc1ccn[nH]1`, the Potency result was “inactive”.
In the case of `Cc1cc(C(C)(C)C)cc(C)c1CC1=NCCN1`, the Potency result was “inactive”.
Then `Cc1cc(C)cc(N)c1`, with “inactive”; and `O=C(O)c1ccc(O)cc1`, with “inactive”; and `O=C(Nc1ccc(Cl)cc1)Nc1ccc(Cl)c(C(F)(F)F)c1`, with 26.6 µM (active).
Take `CCOC(/C=C(\C)CCC=C(C)C)OCC`: the Potency entry is “inactive”.
Then `Cc1ccc(N(C)C)cc1`, with “inactive”; and `Cc1cc2c(OCC(CNC(C)(C)C)OC(=O)c3ccccc3)cccc2[nH]1` (stereo not given), with “inactive”.
Take `O=S(=O)(O)c1cc(O)c(O)c(S(=O)(=O)O)c1`: the Potency result is “inactive”.
For `Nc1ccc(S(=O)(=O)Nc2nccs2)cc1`, the Potency result is “inactive”.
The value for `CCC(CC)C(=O)O` was “inactive”.
As to `CCOc1ccccc1C(N)=O`, the Potency result was “inactive”.
Take `CC(C)=C1CC[C@@H](C)CC1=O`: the Potency result is “inactive”.
The value for `CC(C)C1CCC(O)CC1` (stereo not given) was “inactive”.
Take `Cc1ccc(O)c(N)c1`: the Potency result is “inactive”.
The value for `O=c1c(O)c(-c2ccc(O)cc2O)oc2cc(O)cc(O)c12` was “inactive”.
Regarding `O=C(Nc1cccc(Cl)c1)OCC#CCCl`, the Potency result is “inactive”.
Consider `CC(=C(CCOC(=O)C(C)C)SSC(CCOC(=O)C(C)C)=C(C)N(C=O)Cc1cnc(C)nc1N)N(C=O)Cc1cnc(C)nc1N`, for which the Potency result is “inactive”.
As to `CCCCOCC`, the Potency result was “inactive”.
Consider `CC(CN)CCCN` (stereo not given), for which the Potency entry was “inactive”.
On to `CCCCCCOC(=O)CC`, for which the Potency result is “inactive”.
In the case of `C=C1C2CCC(C2)C1(C)C` (stereo not given), the Potency result is “inactive”.
Then `C/C=C/c1ccc(O)c(OC)c1`, with “inactive”; and `COCC(=O)Nc1c(I)c(C(=O)NCC(O)CO)c(I)c(C(=O)N(C)CC(O)CO)c1I` (stereo not given), with “inactive”; and `C[N+](C)(C)CCO`, with “inactive”.
Then `COC(C)=O`, with “inactive”; and `O=C1c2ccccc2C(=O)C1c1ccc2cc(S(=O)(=O)O)cc(S(=O)(=O)O)c2n1`, with “inactive”.
In the case of `COc1cc([C@@H]2c3cc4c(cc3[C@@H](O[C@@H]3O[C@@H]5CO[C@@H](C)O[C@H]5[C@H](O)[C@H]3O)[C@H]3COC(=O)[C@H]23)OCO4)cc(OC)c1O`, the Potency result is “inactive”.
The value for `Cc1ccccc1Cl` was “inactive”.
Consider `CCCCOC(=O)CC(CC(=O)OCCCC)(OC(C)=O)C(=O)OCCCC`, for which the Potency result was “inactive”.
For `Cc1cccc2ccccc12`, the Potency result was “inactive”.
For `CC(=O)C(=O)O`, the Potency result was “inactive”.
Take `CCCCOC(=O)[C@H](C)O`: the Potency entry is “inactive”.

The record behind these values is PubChem BioAssay (Tox21).
